Source: PubChem
Pf Dd2 inh: inhibitors of Plasmodium falciparum Dd2 growth; P. falciparum Dd2 growth, SYBR Green, 72 h; Potency, µM (series often up to 28.9 µM), inactives show top-dose activity, negative = inhibition, hits mostly inhibitors; 120,000 tested, 4.3% active; active = well fitted inhibition curve with a large enough effect;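 also: plate controls were DMSO vehicle for no effect and reference drug for full effect; nearly all actives have a fitted effect of over 65% in size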
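Infected erythrocytes (Dd2, 0.3% parasitemia, 2.5% hematocrit final) are added to compound in RPMI-1640/Albumax II medium, grown 72 h at 37C in low oxygen, then lysed with saponin/Triton-X containing SYBR Green and read by fluorescence.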
* = called active by the depositor; i = inactive; [ ] = dose if it differs, or a comment. This excerpt belongs to a sample that is enriched for hits. Potency is read from the fitted curve at half-maximal effect.

SMILES	Pf Dd2 inh
COc1ccc(N2CCN(Cc3nc(-c4ccc(C)cc4)no3)CC2)cc1	i
COc1ccc(Cl)cc1NC(=O)Cn1c(N2CCN(c3ccccc3)CC2)nc(C)cc1=O	7.9µM*
COc1ccc(-n2c(C)c(C(C)=O)c3cc(OC(=O)COc4ccccc4)ccc32)cc1	-18%
CC(C)c1noc(-c2cn(C3CCN(C(=O)c4ccc(F)c(F)c4)C3)nn2)n1 (stereo unspecified)	44%
O=C(NCc1ccc(F)cc1)C1CN(c2ccc(Cl)cc2)C(=O)N1 (stereo unspecified)	15%
Cc1ccc(C(=O)N2CCCCCCn3c(nnc3-c3ccc(F)cc3)CC2)cn1	-18%
Cc1ccc(C2Cn3nnc(C(=O)N4CCN(C(=O)c5cccc(F)c5)CC4)c3CO2)cc1 (stereo unspecified)	-10%
Cc1cc2cc(-c3c(C)noc3C)nc(N(C)C)c2o1	i
O=C1CCN(C(=O)c2cccs2)CCCC(CO)CCN1 (stereo unspecified)	-10%
O=C(COc1cccc(-c2nnc3n2CCCC3)c1)N1CCN(c2ccccc2F)CC1	5µM*
O=C(NC[C@H]1C[C@@H]2CCN1C[C@@H]2CN1CCOCC1)Nc1ccsc1	26%[44.1 µM]
CN1CCCCCC(O)c2cc(C(=O)NCc3cccc(C(F)(F)F)c3)ccc21 (stereo unspecified)	10µM*
Cc1nc2ccccc2n1CC(O)COc1ccc(C(=O)O)cc1 (stereo unspecified)	17%
Cc1cccc(NC(=O)CSc2ccc(-c3sc(-c4ccccc4)nc3C)nn2)c1C	i
Cc1cc(C)n(Cc2cccc(C(=O)N3CCCC(c4ncc[nH]4)C3)c2)n1 (stereo unspecified)	0%
Cn1nc(C2CCN(C(=O)c3cc(F)ccc3F)CC2)c2c1CCOC2	i[5.79 µM]
CN(Cc1cccc(C(F)(F)F)c1)C(=O)c1ccccc1	i
CCNC(=O)NC[C@H]1C[C@@H]2CCN1C[C@@H]2c1cc(-c2ccccc2)nc(C)n1	-9%[44.1 µM]
O=C1CCN(C(=O)c2cccnc2)CCCC(C(=O)NCCCc2ccccc2)CCN1 (stereo unspecified)	22%
CN1C(=O)C2(CCN(C(=O)Cc3ccccc3Cl)C2)c2ccccc21 (stereo unspecified)	3.2µM*
CC[C@H]1CN(S(=O)(=O)c2c(C)noc2C)CC[C@H]1CC(=O)NCc1ccc(F)cc1	-12%
COc1ccc(N2CCN(C(=O)CSc3n[nH]c(-c4ccccc4)n3)CC2)cc1	6%
Cc1ccc(CN2CCN(C(=O)c3ccc4c(c3)C(O)CCCCCN4C)CC2)cc1 (stereo unspecified)	13µM*
COc1ccc(-c2cc(N3CCCC(NC(=O)c4ccc(F)cc4F)C3)n[nH]2)cc1 (stereo unspecified)	-19%
CCc1noc([C@@H]2CC(F)(F)CN2C(=O)c2cc(C)no2)n1	19%
SMILES	Pf Dd2 inh
O=C(Nc1ccc(F)cc1)c1ccn2nccc2c1	-7%[44.1 µM]
CCN(CC)S(=O)(=O)c1cccc(C(=O)Nc2ccccc2C(=O)Nc2ccc(Cl)cc2)c1	10µM*
COc1ccc(-c2cn3c(n2)CO[C@@H](CNS(=O)(=O)c2ccc(C)cc2)C3)cc1	13µM*
CCOCC(=O)N1CCCn2ccnc2C1CC (stereo unspecified)	14%
CCN1CCC2(CCC1=O)CN(Cc1cc(C#N)n(CC)c1)CCN2C (stereo unspecified)	-20%
COc1cccc(CN2CCCC(C(=O)NCc3ccncc3)CCNC(=O)CC2)c1 (stereo unspecified)	-5%
Cc1nc2ncccn2c1C(=O)N[C@H]1[C@H]2CCO[C@H]2[C@@H]1N(C)C	6%
COc1cc2c(cc1OC1CCCC1)NC(=O)C21CCN(c2ncccn2)CC1	-7%[44.1 µM]
COCC(=O)N1CCC(Cc2nc(C3CCOCC3)no2)CC1	41%
N#Cc1ccc(C(=O)NC2CCCN(c3cc(-c4ccc(Cl)cc4)[nH]n3)C2)cc1 (stereo unspecified)	i
CCn1cc2nc(SCc3ccccc3)n(Cc3ccc(C)cc3)c(=O)c2n1	1%
COc1ccccc1CC(=O)NCC1CCN(c2cnn(C)c(=O)c2)C1 (stereo unspecified)	-8%
O=C(NC[C@H]1OC[C@@H](NCc2cnc[nH]2)[C@@H]1O)C1CCCC1	14%[44.1 µM]
O=C(CC1CCCCC1)N1CCn2c(nnc2[C@@H]2C[C@@H](O)CN2Cc2ccccc2)C1	-14%
COc1ccc(-c2nc(C3CC3)nc3c2CCN(Cc2ccccc2)CC3)cc1	5µM*
Cc1cc(N2CCCCC2)nc2ccc(NC(=O)/C=C/c3ccc(OC(C)C)cc3)cc12	10µM*
COc1cc2c(cc1OC)C(CNC(=O)Nc1ccc(C)cc1)N(C(=O)NC(C)C)CC2 (stereo unspecified)	-10%
CCCN1CCN(C(=O)c2ccc3c(c2)n(CC)c(=O)c2ccnn23)CC1	i
CC1=C[C@@H](CN(C)Cc2cccnc2)[C@H](C(C)C)C[C@H]1Cc1nnc(-c2ccc([N+](=O)[O-])cc2)o1	4.5µM*
Cc1noc(-c2ccc(OC3CN(S(=O)(=O)c4c(C)nn(C)c4C)C3)cc2)n1	i[5.79 µM]
CCN(CC)C(=O)C[C@@H]1c2nc(NC(=O)c3ccc(F)cc3)sc2C[C@@H]2[C@](C)(CO)[C@H](O)CC[C@]21C	-12%
CN(C)CCNC(=O)c1nc2nc(-c3ccccc3)c(-c3ccccc3O)cc2n1C	5.6µM*
CC(C(=O)N1CCC(c2n[nH]c(=O)n2-c2ccccc2)CC1)c1ccccc1 (stereo unspecified)	-2%
Cc1noc(C2CC3(CCN(C(=O)c4nccn4C)CC3)CN2C)n1 (stereo unspecified)	1%
Cn1cccc1CN1CCC2(CC1)C(=O)NCN2Cc1ccc(Cl)cc1	1%
SMILES	Pf Dd2 inh
O=C1CCN(S(=O)(=O)c2ccccc2)CCCC(C(=O)NCCN2CCOCC2)CCN1 (stereo unspecified)	-2%
O=C(CCC[C@@H]1[C@H]2CCCN3CCC[C@@H](CN1C(=O)c1ccccc1)[C@@H]23)N1CCCCC1	-4%
COc1ncccc1-c1cc2c(nc1-c1ccccc1)nc(C(=O)NCCN(C)C)n2C	i
CCN1C(=O)CCN(S(=O)(=O)c2cccc3cccnc23)CC12CCOCC2	-22%
O=C(c1ccncc1)N1CCCC(c2noc(COc3ccccc3)n2)C1 (stereo unspecified)	8%
CCN(CC)C[C@H]1CN2CC[C@H]1C[C@@H]2CNS(=O)(=O)c1ccccc1	i
CCCCN1C(=O)C(O)(c2c(C)[nH]c3ccccc23)c2cc(Br)ccc21 (stereo unspecified)	11µM*
COc1ccc(C(=O)N2CC[C@H]3CC(=O)N(CCc4cnc[nH]4)CC[C@H]3C2)cc1	i
CC(C)N1CCN(C(=O)[C@@]23CCCC[C@H]2N(C)C(=O)CC3)CC1	4%
O=C1Nc2ccccc2CC12CCCN2CC1CC1 (stereo unspecified)	-5%[44.1 µM]
O=C(Cc1ccccc1)N1CC[C@H]2COC(=O)N2c2cc(F)ccc2C1	-3%[44.1 µM]
Cc1nc(C)c(C(=O)N2CCC(c3noc(-c4cnccn4)n3)C2)s1 (stereo unspecified)	i[5.79 µM]
CCN(Cc1ccccc1)C(=O)c1sc2nc3n(c(=O)c2c1C)CCCC3	235%[5.79 µM]
COc1cc2c(cc1OCC1CC1)NC(=O)C21CCN(c2ncc(F)cn2)CC1	i
CCOc1ccccc1NC(=O)c1cc(S(=O)(=O)NC2CCCC2)ccc1F	i
COc1cccc(C(=O)N2CCC3(CC2)N=C(c2ccc(Br)cc2)NO3)c1	7.9µM*
COc1ccc(OC)c(NC(=O)C(C)n2c(=O)c(-c3ccccc3NC(C)=O)nc3ccccc32)c1 (stereo unspecified)	11µM*
O=C1NCc2ccccc2CC12CCN(Cc1ccc(Cl)s1)C2 (stereo unspecified)	-7%
COCCCNC(=O)C1Cn2cccc2C(=O)N1Cc1ccccc1 (stereo unspecified)	21%
CCCCn1c(COc2cccc(OC)c2)nc2ccccc21	-13%
CN(C)C1CNC1	-10%[115 µM]
O=C(c1ccc2c(c1)N(Cc1ccccc1)C(=O)c1ccccc1S2(=O)=O)N1CCN(Cc2ccccc2)CC1	8.9µM*
Cc1onc(C(=O)NC2CCc3nn(C)c(=O)n3CC2)c1COc1ccccc1 (stereo unspecified)	-1%
